Screening data (PubChem BioAssay)
Tg IFNy HTS – T. gondii growth inhibition under IFN-gamma. activity change, negative = inhibition, % (concentration not given with the values). Toxoplasma gondii growth in IFN-gamma-treated host cells; hits give low values. actives 3.8% (n = 69,000); in the data active = activity change below about -70%, passing the limit was not always enough;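 also: host cells are HeLa cells infected with Toxoplasma gondii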
Each line names hits and unclear results; the compound was inactive in the other large screens. Only a selection was taken, and hits are over-represented in it overall.

CC12CCC(c3nnc4nc(-c5ccc(F)cc5)cn4c31)C2(C)C (centres undefined)	none
COc1ccc(S(=O)(=O)N2CCC(c3nc(C(=O)N(C)C)c(C)o3)CC2)cc1	none
O=S(=O)(NCC1COc2ccccc2O1)c1cc(Cl)sc1Cl (centres undefined)	none
CC1CCN(c2ccc(C(C)NS(=O)(=O)c3cnn(C)c3)cc2)CC1 (centres undefined)	none
CO[C@H]1CN(Cc2cn(-c3ccccc3)nc2-c2ccncc2)CC[C@H]1N	none
Cc1ccc(CN2CCN(Cc3cccc(OCC(N)=O)c3)CC2=O)cc1	none
Cn1cccc1C(=O)NCc1cnc2n1CCN(Cc1ccccc1)C2	none
Cc1cc(C(=O)Nc2ccc3c(c2)C(=O)N(C)[C@H]2CC[C@@H](CC(=O)NCc4ccc(-c5ccccc5)cc4)O[C@H]2CO3)no1	Tg IFNy HTS -79
CC(C)n1cnc2c(NCC3CC3)nc(C3CCN(C(=O)c4cccc(F)c4F)CC3)cc21	none
Fc1ccc(-c2nnc(-c3nc(NC4CCCCC4)c4ccccc4n3)o2)cc1	Tg IFNy HTS -103.8
CCCc1nnc(SCC(=O)NC2CCCC2)n1Cc1ccco1	none
O=c1[nH]cnc2c1sc1nc(-c3ccccc3)cc(-c3ccccc3)c12	none
CN1c2ccccc2C(=O)N2CCc3c([nH]c4ccccc34)C21 (centres undefined)	Tg IFNy HTS -80
CN(C)S(=O)(=O)c1ccc2c(c1)cc(C(=O)NCc1cccnc1)n2Cc1ccccc1	none
CC(C)S(=O)(=O)N1CCN2C(=O)c3ccccc3[C@@H]2C1	none
CCSc1nc(CC(=O)NCCc2cnc[nH]2)cs1	none
CCc1oc2c(Cl)cc(-n3cnnc3)cc2c1C	Tg IFNy HTS -85
Cc1ccc(-c2cc(O)c3c(c2)CN(Cc2snnc2C)CCO3)s1	none
NC(=O)c1cnc2n1CCN(C(=O)c1csc(Cc3ccccc3)n1)C2	none
O=C(Nc1ccc(Cl)cc1)Nc1ccccc1Sc1c(Cl)cncc1Cl	Tg IFNy HTS -97
CCN(CC)c1ccc(NC(=O)C2C(C)C(=O)OC23CCC(C(C)C)CC3)c(C)c1 (centres undefined)	none
O=C(Nc1ccc(OCc2ccccc2F)cc1)c1ccc(-n2cnnc2)cc1	none
COCCN1CCc2ncc(CNC(=O)CC3CC3)n2CC1	none
Cc1ccc2c(c1)C(=O)CC1(CCN(CC(=O)Nc3nc4c(s3)CCCC4)CC1)O2	none
O=c1[nH]c(N2CCCCC2)nc2c1CN(Cc1nnnn1Cc1cccs1)CC2	none
C[C@@H]1CN([C@@H](C)CO)C(=O)CCCn2nncc2CO[C@H]1CN(C)C(=O)Nc1ccccc1C(F)(F)F	none
O=C(Nc1cc(F)cc(F)c1)N1CCCC2(C1)Nc1cccnc1NC2=NC1CCCC1 (centres undefined)	Tg IFNy HTS -86
NCC(=O)Nc1ccc(-c2cccc(C(F)(F)F)c2)cc1F	none
O=C(NCc1ccccc1)c1nc(Nc2ccc(F)cc2)c2ccccc2n1	none
Cc1onc(-c2ccccc2)c1NC(=O)NCc1csc(-c2cccs2)n1	none
O=c1cc(-c2ccc(O)cc2)oc2cc(O)cc(O)c12	none
O=C(CC1CCC2(CC1)CCN(c1ncc(F)cn1)CC2)N1CC=CC1	none
CN(C)C(=O)N1CCn2cc(CNC(=O)c3cnn(C)c3)nc2C1	none
C=CCOCc1cncc2c1CCN(C(=O)c1ccc3[nH]ccc3c1)C2	none
Nc1nc2c(cnn2CCc2ccccc2)c2nc(-c3ccco3)nn12	none
c1ccc(C2CN(c3ncnc4c3CCNC4)CCO2)cc1 (centres undefined)	none
CN(C)c1ccc(C(=C2C=CC(=[N+](C)C)C=C2)c2ccc(N(C)C)cc2)cc1	Tg IFNy HTS -81.3
O=C(CSc1nc2c(c(=O)n1-c1ccccc1)SCC2)Nc1ccc(-c2ccccc2)cn1	Tg IFNy HTS -73
COc1ccccc1C(=O)Nc1ccc(-c2nc(-c3ccc(C)cc3)co2)cc1	none
CCc1cc(=O)oc2cc3occ(-c4ccc(OC)c(F)c4)c3cc12	Tg IFNy HTS -78
CNC(=O)[C@H]1C[C@@H]2CN(Cc3ccoc3)C[C@@H]2N1C	none
Cc1ccc(NC(=O)Cn2ncc3c(N4CCN(c5ccccn5)CC4)ncnc32)c(Cl)c1	none
CC(C)=CCc1c(O)cc2oc(C)cc(=O)c2c1O	none
COc1cccc(-n2c(=O)c(C(=O)NCc3ccc(F)cc3F)c(O)c3cccnc32)c1	none
COc1ccc(CC(=O)Nc2ccc(-c3nc(Cn4cc(C)cn4)c(C)o3)cc2)cc1	none
CCS(=O)(=O)N1CCC2(CC1)CC(OCC1CCOCC1)CO2 (centres undefined)	none
CCCc1cncnc1N1CCCC(N2CCN(c3ccccc3OC)CC2)C1 (centres undefined)	none
Cc1nc(-c2ccc(Cl)cc2)sc1CCNS(=O)(=O)c1ccccc1F	Tg IFNy HTS -71.9
CCCN1CCC2(CC1)C(c1ccccc1)CC(=O)N2CCOC (centres undefined)	none
O=C(NCC(c1ccccc1)c1c[nH]c2ccccc12)c1ccc(C(F)(F)F)cc1 (centres undefined)	Tg IFNy HTS -88
CN(C)c1ccc(C(=O)c2ccccc2)cc1	none
COc1ccc(-n2c(=O)c(C(=O)NCc3ccc(F)cc3F)c(O)c3cccnc32)cc1	none
Cc1cccc(-c2cnc(C)nc2C2CCCN(C(=O)/C=C/c3cc(F)ccc3F)C2)c1 (centres undefined)	Tg IFNy HTS -73
COc1ccc(OC[C@H]2C3CCC(C3)N2C(=O)c2cnn(C)c2)cc1 (some centres undefined)	none
Cc1cccc(C(=O)N2CCc3c([nH]c4ccccc34)C2c2ccc(F)cc2)c1 (centres undefined)	none
NC(=O)c1cc(-c2cc(NC3CCCC3)nc3[nH]ccc23)cs1	none
O=C(Nc1ccc(F)cc1)c1c(O)c2cccnc2n(-c2cccc(F)c2)c1=O	none
Cc1ccc(-c2nnc(-c3nc(NCCC4=CCCCC4)c4ccccc4n3)o2)cc1	none
Cc1cnc(N2CCc3ncc(CNc4ccccn4)n3CC2)nc1	none
CNC(=O)[C@@H]1CC2CN(S(=O)(=O)c3ccccc3)CC2N1C(C)=O (some centres undefined)	none
Cc1cccc(C)c1NC(=O)c1nnn(Cc2nc(-c3ccc(Cl)cc3)oc2C)c1C	Tg IFNy HTS -122.3
Cc1cc(Nc2ccc(NC(=O)c3ccc(Nc4ccnc5ccccc45)cc3)cc2)nc(N)n1	Tg IFNy HTS -78
Cc1ccc(Cl)cc1NC(=O)CC(C)n1nc(C)c(C)c1C (centres undefined)	none
CC(=O)Nc1ccc(CNC(=O)CNC(C)c2cnn(C)c2)cc1 (centres undefined)	none
CC(=O)N1CCc2c([nH]c3ccccc23)C12C(=O)N(C)c1ccccc12 (centres undefined)	none
Cn1cnc(S(=O)(=O)N2CC[C@@H](c3ccc4c(c3)OCO4)[C@H](O)C2)c1	none
CN1CCOC(C)(C(=O)N2CCN(c3ccccc3)CC2)C1 (centres undefined)	none
COc1ccccc1-c1nc(Cn2nnc(-c3nc(-c4cccnc4)no3)c2C)c(C)o1	none
COc1ccccc1-c1nc(Cc2noc(-c3ccccc3)n2)c(C)o1	none
O=C(c1ccco1)N1CCc2ccc(=O)n(Cc3cccnc3)c2CC1	none
COC(=O)c1ccc(C(=O)OC)c(NC(=O)C(C)C)c1	none
O=C(C1CCCO1)N1CCC(NCc2cccc(-n3cccn3)c2)CC1 (centres undefined)	none
CSc1ccc(S(=O)(=O)Nc2ccc(Cc3ccncc3)cc2)cc1	none
COCc1cc(CN2CCN(Cc3cccc(Cl)c3)CC2)ccc1OC	none
Cc1onc(C(C)C)c1C(=O)N1CCC(c2cc(C(F)(F)F)c3c(N)[nH]nc3n2)CC1	Tg IFNy HTS -75
O=C(CN1C(=O)c2ccccc2C1=O)NCCc1csc(-c2ccc(F)cc2)n1	none
Cc1ccc(C)c(-c2coc(-c3ccc(NC(=O)Nc4cccc(F)c4)cc3)n2)c1	none
